The source of these data is PubChem BioAssay (NCATS).

One test concerns TAB165. In words: qHTS profiling for inhibitors of Plasmodium falciparum proliferation (AID 504749). Further: potency means the concentration at half of the fitted maximal effect. The note with it: P. falciparum in erythrocytes, SYBR Green DNA, 72 h; series mostly up to 28.7 µM. In a few lines:
(§1)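 In a 72 h erythrocytic culture (37 C, humidified, 5% CO2) at 2.5% hematocrit and 0.3% starting parasitemia, compounds were tested; SYBR Green I in detergent lysis buffer stained parasite DNA overnight.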
In general terms: In qHTS, concentration-response curves come from the screen itself.

The subject of the next test is CRL-7250. Description: Cytotoxic Profiling of Annotated Libraries Using Quantitative High-Throughput Screening (AID 1296008). Further: potency means the concentration at half of the fitted maximal effect. On max response: on the % scale 0 is the no-effect control and ±100 the full control effect. The note with it: Five cell lines viability, CellTiter-Glo ATP luminescence, 48-72 h; max response: stronger effect = lower value. In a few lines:
(§2)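 Cytotoxicity was measured as CellTiter-Glo ATP luminescence, read after 10 min at room temperature. Compound treatment of the cells lasted 48 or 72 hr at 37 degrees Celsius in a qHTS format.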
(In general: ATP-based viability assays read luminescence as a measure of living cells.)

Another test deals with HEK293. Described as above. The note with it: Five cell lines viability, CellTiter-Glo ATP luminescence, 48-72 h; max response: stronger effect = lower value. Put shortly:
as §2

The test system of test [1] is HaCat. Described as above. The conditions noted are these: Five cell lines viability, CellTiter-Glo ATP luminescence, 48-72 h; max response: stronger effect = lower value. In a few lines: as §2
The subject of another test is KB-3-1. Described as above. The note with it: Five cell lines viability, CellTiter-Glo ATP luminescence, 48-72 h; max response: stronger effect = lower value. In a few lines:
as §2

Another test has as its system NIH3T3. The test is described as above. The conditions noted are these: Five cell lines viability, CellTiter-Glo ATP luminescence, 48-72 h; max response: stronger effect = lower value. Put shortly:
as §2

A further test has as its system TAB109. In words: qHTS profiling for inhibitors of Plasmodium falciparum proliferation (AID 504749). Further: potency means the concentration at half of the fitted maximal effect. The conditions noted are these: P. falciparum in erythrocytes, SYBR Green DNA, 72 h; series mostly up to 28.7 µM. In a few lines: as §1
For the next test, the system named is TAB113. The description is as above. The note with it: P. falciparum in erythrocytes, SYBR Green DNA, 72 h; series mostly up to 28.7 µM. In a few lines:
as §1

The next test deals with W2. The test is described as above. The conditions noted are these: P. falciparum in erythrocytes, SYBR Green DNA, 72 h; series mostly up to 28.7 µM. Put shortly:
as §1

The test system of test [2] is HACAT. In words: qHTS assay to identify novel small-molecules to repurpose for Merkel cell carcinoma treatment (AID 1296009). The conditions noted are these: MCC and control cell lines, CellTiter-Glo viability, 72 h; series mostly up to 44.8 µM. Put shortly: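 Cell viability measured by CellTiter-Glo following 72 hr compound treatment at 37 degree celsius, with NPC and MIPE libraries tested in 8- and 11-point concentration series.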

Several values for one entry are separate records, joined by “and”; a condition that tells them apart may be missing. Equal entries are not always repeated. Records with an inconclusive call do not appear. A structure can be active in one record and inactive in another. Values without a mark were called inactive. Activity calls are given as the source filed them. The call rests on the fitted dose curve; in most records, active means well fitted inhibition curve with a large enough effect; inconclusive means small, poorly fitted or top-dose-only effect; inactive means flat fitted curve, though single readings scatter.
Further: nearly all actives have a fitted effect of over 60% in size.

For `O=c1c(O)c(-c2ccc(O)c(O)c2)oc2cc(O)cc(O)c12`, in the test on TAB165, the Potency was 7.08 µM (active). In addition, the max response in the test on CRL-7250 was -43%; in the test on HEK293, -3.52% and -1.32%; in the test on HaCat [1] it was -5.77% and -18.7%; with KB-3-1 it was 4.77% and 21.1%; in the test on NIH3T3, -3.23%. The molecule was classed as inactive in the test with CRL-7250.

For `Cc1cc(C(C)(C)C)c(O)c(C)c1CC1=NCCN1`, the Potency result in the test with TAB109, in the test with TAB113, with TAB165 and with W2 was “inactive” throughout. Further, the max response with CRL-7250 was 4.59% and 1.76%; in the test with HEK293 it was -3.25%; with HaCat [1], -9.17% and -0.1%; in the test with NIH3T3, 3.71%. For the same molecule, the call in the test on CRL-7250, in the test on HaCat [1], in the test on NIH3T3 and with HACAT [2] was inactive. Moreover, the Potency with HEK293 is 9.35 µM (active).

Turning to `Nc1nc2c(ncn2COC(CO)CO)c(=O)[nH]1`, the Potency entry in the test on TAB109, in the test with TAB113, in the test with TAB165 and in the test with W2 was “inactive” in each case. The max response with CRL-7250 was 1.91%; with HEK293, -8.08%; in the test on HaCat [1], -15.7%; with KB-3-1, 5.82%; with NIH3T3 it was -3.13%. The Potency with HEK293 is 0.132 µM (active).

Regarding `CN(C)c1nc(N(C)C)nc(N(C)C)n1`, the Potency entry with TAB109, in the test on TAB113, in the test with TAB165 and in the test on W2 was “inactive” throughout. Moreover, the max response in the test on CRL-7250 was -4.79%; in the test with HEK293, -4.81% and -7.03%; in the test on HaCat [1], -7.57% and -4.4%; in the test on NIH3T3, 1.4% and 1.9%. Moreover, the molecule was classed as inactive in the test with CRL-7250.

Consider `Cn1ccc2cc3c(cc21)CCN3C(=O)Nc1cccnc1`, for which the max response with CRL-7250 is -6.32%; in the test with HEK293 it was -20.9%; in the test with HaCat [1], -2.9%; in the test with NIH3T3, 0.531%. Also, the molecule was called inactive in the test with CRL-7250, with HEK293 and with NIH3T3.

On to `Clc1ccc2nsnc2c1NC1=NCCN1`, for which the Potency entry in the test on TAB109, with TAB113, in the test on TAB165 and in the test on W2 was “inactive” each time. Also, the max response with CRL-7250 was 0.544% and 2.61%; in the test with HEK293, -8.03%; with HaCat [1], 2.64%; in the test on KB-3-1 it was -0.508% and 0.187%; in the test on NIH3T3 it was 1.46%. Moreover, the result with HEK293, with HaCat [1], with NIH3T3 and in the test on HACAT [2] was inactive.

Regarding `COc1nc(C)nc(Cl)c1NC1=NCCN1`, the Potency result with TAB109, with TAB113, with TAB165 and with W2 was “inactive” in each case. The max response with CRL-7250 is -8.35%; in the test on HEK293 it was -5.08% and -4.05%; in the test on KB-3-1, 11.6% and 7.19%; with NIH3T3, -2.5% and 2.31%. Moreover, the call in the test with HaCat [1] and in the test with HACAT [2] was inactive.

With `CC(C)Cc1ccc(C(C)C(=O)O)cc1` (stereo unspecified), the Potency result with TAB109, in the test with TAB113, in the test with TAB165 and with W2 was “inactive” in each case. In addition, the max response with CRL-7250 was -13.3% and 3.74%; in the test with HEK293, 1.58% and -3.42%; in the test with HaCat [1], -14.1%; with NIH3T3, 2.78%. The molecule was called inactive in the test on HaCat [1], with NIH3T3 and in the test with HACAT [2].

Regarding `CN(CCOc1ccc(NS(C)(=O)=O)cc1)CCc1ccc(NS(C)(=O)=O)cc1`, the Potency result with TAB109, in the test on TAB113, in the test with TAB165 and in the test on W2 was “inactive” each time. The molecule was called inactive with CRL-7250, with HEK293, in the test on HaCat [1], in the test with NIH3T3 and in the test with HACAT [2]. Besides, the max response with HaCat [1] is 2.47%; in the test on KB-3-1, -3.43%.

Regarding `Cc1cn([C@H]2C=C[C@@H](CO)O2)c(=O)[nH]c1=O`, the Potency entry in the test with TAB109, with TAB113, in the test on TAB165 and with W2 was “inactive” in each case. For the same molecule, the max response was -12.9% and -2.54% in the test on CRL-7250; -0.556% and 1.63% with HEK293; 4.4% and -10.3% in the test with HaCat [1]; 1.04% and -9.57% in the test on NIH3T3. The outcome with KB-3-1 was inactive.

`O=c1c(-c2ccc(O)cc2)coc2cc(O)cc(O)c12`: the Potency result with TAB109, with TAB113 and in the test with TAB165 was “inactive” in each case. In addition, the max response in the test with CRL-7250 was 4.48%; with HEK293, -3.7%; in the test on HaCat [1], 0.82%; in the test with KB-3-1 it was 32.1%; in the test on NIH3T3, -9.8% and -21.1%. Further, the result in the test with HaCat [1], in the test on KB-3-1 and with HACAT [2] was inactive.

`NS(=O)(=O)c1cc2c(cc1Cl)NCNS2(=O)=O`: the Potency result with TAB109, in the test on TAB113, with TAB165 and in the test with W2 was “inactive” in each case. Further, the call in the test with CRL-7250, with HEK293, in the test on HaCat [1] and in the test on HACAT [2] was inactive. In addition, the max response with HaCat [1] is 0.753%; in the test with KB-3-1, 23% and 9.86%; in the test with NIH3T3, -2.86% and -1.17%.

In the case of `Cc1ccc(C(=O)Nc2ccc(S(=O)(=O)O)c3cc(S(=O)(=O)O)cc(S(=O)(=O)O)c23)cc1NC(=O)c1cccc(NC(=O)Nc2cccc(C(=O)Nc3cc(C(=O)Nc4ccc(S(=O)(=O)O)c5cc(S(=O)(=O)O)cc(S(=O)(=O)O)c45)ccc3C)c2)c1`, the Potency entry with TAB113, in the test on TAB165 and in the test with W2 was “inactive” each time. Also, the max response with CRL-7250 is 0.897%; with KB-3-1, 9.63% and 6.6%; in the test on NIH3T3, -7.7%. The molecule was called inactive with HEK293, in the test with HaCat [1], in the test on NIH3T3 and in the test with HACAT [2].

Consider `CC[C@@]1(O)C(=O)OCc2c1cc1n(c2=O)Cc2cc3c(CN(C)C)c(O)ccc3nc2-1`, for which the Potency in the test on TAB109 was 6.31 µM (active); with TAB113 it was 4.47 µM (active); with TAB165 it was 3.55 µM (active); in the test with W2 it was 5.36 µM (active); in the test on CRL-7250 it was 7.5 µM (active) and 14.8 µM (active) and 6.51 µM (active); with HEK293 it was 372 nM (active) and 517 nM (active). In addition, the Potency in the test with HaCat [1] was 1.05 µM (active) and 1.46 µM (active); in the test on KB-3-1, 5.9 µM (active) and 3.26 µM (active); in the test with NIH3T3, 1.68 µM (active) and 1.32 µM (active) and 2.06 µM (active).
